Laboratory results reported in PubChem BioAssay AID1159580 (chemical genetic matrix, 2015).
The campaign covered roughly 5,500 compounds. About 2,000 (36%) were called active. Another 18% or so got no clear call; they are omitted. Rule as the data show it: active = normalized growth mostly below about 0.91 (no sharp cut-off); inconclusive = no clear call, values can overlap the other calls; inactive = mostly above about 0.92. This is one part of the list.

Assay: chemical genetic growth profiling, strain panel (AID 1159580);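 also: tested at 20 µM; growth read once vehicle control cultures reached saturation at 30 °C; 1 = growth at the plate median or of vehicle wells; lower values mean less growth of the strain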
Details: growth OD

Measured: normalized growth

C[N+]12CCC(CC1)C(OC(=O)C(O)(c1ccccc1)c1ccccc1)C2 (configuration not stated)
inactive: S. cerevisiae deletion strains, locus YJR075W, strain HOC1, hits give low values 0.982 | S. cerevisiae deletion strains, locus YKL009W, strain mrt4, hits give low values 0.998 | S. cerevisiae deletion strains, locus YKL068W, hits give low values 0.985 | S. cerevisiae deletion strains, locus YKL085W, strain MDH1 (second series), hits give low values 0.994 | S. cerevisiae deletion strains, locus YKL085W, strain MDH1, hits give low values 0.994 | S. cerevisiae deletion strains, locus YKL160W, strain elf1, hits give low values 0.962 | S. cerevisiae deletion strains, locus YKL190W, strain CNB1, hits give low values 1 | S. cerevisiae deletion strains, locus YKR001C, strain vps1, hits give low values 0.958 | S. cerevisiae deletion strains, locus YKR026C, strain gcn3, hits give low values 0.984 | S. cerevisiae deletion strains, locus YKR091W, strain srl3, hits give low values 0.972 | S. cerevisiae deletion strains, locus YLL001W, strain dnm1, hits give low values 0.922 | S. cerevisiae deletion strains, locus YLL026W, hits give low values 0.975 | S. cerevisiae deletion strains, locus YLL041C, strain sdh2, hits give low values 1 | S. cerevisiae deletion strains, locus YLR027C, strain aat2, hits give low values 0.977 | S. cerevisiae deletion strains, locus YLR039C, strain RIC1, hits give low values 1.02 | S. cerevisiae deletion strains, locus YLR058C, strain SHM2, hits give low values 0.985 | S. cerevisiae deletion strains, locus YLR102C, strain apc9, hits give low values 0.987 | S. cerevisiae deletion strains, locus YLR113W, strain HOG1, hits give low values 0.975 | S. cerevisiae deletion strains, locus YLR221C, strain rsa3, hits give low values 0.929 | S. cerevisiae deletion strains, locus YLR258W, strain gsy2, hits give low values 0.979 | S. cerevisiae deletion strains, locus YLR262C, strain YPT6 (second series), hits give low values 0.955 | S. cerevisiae deletion strains, locus YLR262C, strain YPT6, hits give low values 1 | S. cerevisiae deletion strains, locus YLR268W, strain sec22, hits give low values 0.906 | S. cerevisiae deletion strains, locus YLR320W, strain mms22, hits give low values 0.952 | S. cerevisiae deletion strains, locus YLR330W, strain CHS5, hits give low values 0.995 | S. cerevisiae deletion strains, locus YLR342W, strain FKS1 (second series), hits give low values 1.01 | S. cerevisiae deletion strains, locus YLR342W, strain FKS1, hits give low values 0.989 | S. cerevisiae deletion strains, locus YLR357W, strain rsc2, hits give low values 0.983 | S. cerevisiae deletion strains, locus YLR370C, strain arc18, hits give low values 0.966 | S. cerevisiae deletion strains, locus YLR371W, strain rom2, hits give low values 0.977 | S. cerevisiae deletion strains, locus YLR384C, strain iki3, hits give low values 0.985 | S. cerevisiae deletion strains, locus YLR418C, strain cdc73, hits give low values 0.955 | S. cerevisiae deletion strains, locus YML016C, strain PPZ1, hits give low values 0.989 | S. cerevisiae deletion strains, locus YML032C, strain rad52, hits give low values 0.96 | S. cerevisiae deletion strains, locus YML120C, strain ndi1, hits give low values 0.939 | S. cerevisiae deletion strains, locus YML124C, strain tub3, hits give low values 0.985 | S. cerevisiae deletion strains, locus YMR058W, strain fet3, hits give low values 0.981 | S. cerevisiae deletion strains, locus YMR078C, strain ctf18, hits give low values 0.977 | S. cerevisiae deletion strains, locus YMR125W, strain sto1, hits give low values 0.924 | S. cerevisiae deletion strains, locus YMR129W, hits give low values 1.01 | S. cerevisiae deletion strains, locus YMR205C, strain PFK2, hits give low values 0.948 | S. cerevisiae deletion strains, locus YMR223W, strain ubp8, hits give low values 1.01 | S. cerevisiae deletion strains, locus YMR231W, strain pep5, hits give low values 1 | S. cerevisiae deletion strains, locus YMR263W, strain SAP30, hits give low values 0.985 | S. cerevisiae deletion strains, locus YMR307W, strain GAS1, hits give low values 1 | S. cerevisiae deletion strains, locus YNL067W, strain RPL9B, hits give low values 0.978 | S. cerevisiae deletion strains, locus YNL071W, strain lat1, hits give low values 1 | S. cerevisiae deletion strains, locus YNL128W, strain TEP1, hits give low values 0.998 | S. cerevisiae deletion strains, locus YNL153C, strain GIM3, hits give low values 0.98 | S. cerevisiae deletion strains, locus YNL183C, strain NPR1, hits give low values 0.932 | S. cerevisiae deletion strains, locus YNL209W, strain ssb2, hits give low values 0.978 | S. cerevisiae deletion strains, locus YNL233W, strain BNI4, hits give low values 0.978 | S. cerevisiae deletion strains, locus YNL248C, strain rpa49, hits give low values 0.984 | S. cerevisiae deletion strains, locus YNL250W, strain rad50, hits give low values 0.985 | S. cerevisiae deletion strains, locus YNL271C, strain bni1, hits give low values 0.974 | S. cerevisiae deletion strains, locus YNL298W, strain CLA4, hits give low values 0.984 | S. cerevisiae deletion strains, locus YNL307C, strain MCK1, hits give low values 0.969 | S. cerevisiae deletion strains, locus YNL322C, strain KRE1 (second series), hits give low values 0.966 | S. cerevisiae deletion strains, locus YNL322C, strain KRE1, hits give low values 0.998 | S. cerevisiae deletion strains, locus YNR049C, strain mso1, hits give low values 0.973 | S. cerevisiae deletion strains, locus YNR052C, strain pop2, hits give low values 0.986 | S. cerevisiae deletion strains, locus YOL006C, strain TOP1, hits give low values 0.965 | S. cerevisiae deletion strains, locus YOL012C, strain htz1 0.92 | S. cerevisiae deletion strains, locus YOL147C, strain pex11, hits give low values 0.985 | S. cerevisiae deletion strains, locus YOR001W, strain rrp6, hits give low values 1.04 | S. cerevisiae deletion strains, locus YOR061W, strain CKA2, hits give low values 0.99 | S. cerevisiae deletion strains, locus YOR069W, strain VPS5, hits give low values 0.986 | S. cerevisiae deletion strains, locus YOR070C, strain gyp1, hits give low values 0.985 | S. cerevisiae deletion strains, locus YOR080W, strain dia2, hits give low values 0.97 | S. cerevisiae deletion strains, locus YOR083W, strain WHI5, hits give low values 0.965 | S. cerevisiae deletion strains, locus YOR106W, strain vam3, hits give low values 0.951 | S. cerevisiae deletion strains, locus YOR136W, strain idh2, hits give low values 0.979 | S. cerevisiae deletion strains, locus YOR144C, strain elg1, hits give low values 0.984 | S. cerevisiae deletion strains, locus YOR184W, strain ser1, hits give low values 0.96 | S. cerevisiae deletion strains, locus YOR231W, strain MKK1, hits give low values 0.98 | S. cerevisiae deletion strains, locus YOR265W, strain rbl2, hits give low values 0.986 | S. cerevisiae deletion strains, locus YOR270C, strain vph1, hits give low values 0.995 | S. cerevisiae deletion strains, locus YOR290C, strain snf2, hits give low values 0.966 | S. cerevisiae deletion strains, locus YOR316C, strain cot1, hits give low values 0.975 | S. cerevisiae deletion strains, locus YPL051W, strain arl3, hits give low values 0.987 | S. cerevisiae deletion strains, locus YPL055C, strain LGE1, hits give low values 0.992 | S. cerevisiae deletion strains, locus YPL078C, strain atp4, hits give low values 0.958 | S. cerevisiae deletion strains, locus YPL106C, strain sse1, hits give low values 0.94 | S. cerevisiae deletion strains, locus YPL240C, strain hsp82, hits give low values 0.996 | S. cerevisiae deletion strains, locus YPL241C, strain CIN2, hits give low values 0.996 | S. cerevisiae deletion strains, locus YPL256C, strain CLN2, hits give low values 0.959 | S. cerevisiae deletion strains, locus YPR119W, strain clb2, hits give low values 0.983 | S. cerevisiae deletion strains, locus YPR141C, strain kar3, hits give low values 0.967 | S. cerevisiae deletion strains, locus YPR163C, strain tif3, hits give low values 0.973 | S. cerevisiae deletion strains, locus YPR167C, strain met16, hits give low values 0.978 | S. cerevisiae deletion strains, strain wtn01, hits give low values 0.964 | S. cerevisiae strains, strain wild type, hits give low values 0.992
